From the supplement of paper PMC3334620
In all, about 33,000 sequences were measured (“E-score (-0.5 to 0.5)”: median about -8e-05, highest 2% from about 0.23 on). This excerpt belongs to a sample that is enriched for the highest values.

target: T1, Nrg2 (UniProt P38082); test: PBM E-score (8-mer binding enrichment) (E-score (-0.5 to 0.5)); higher = stronger / more preferred TF binding; conditions: protein concentration: 100 nM; construct: GST-full length
T1 sequence: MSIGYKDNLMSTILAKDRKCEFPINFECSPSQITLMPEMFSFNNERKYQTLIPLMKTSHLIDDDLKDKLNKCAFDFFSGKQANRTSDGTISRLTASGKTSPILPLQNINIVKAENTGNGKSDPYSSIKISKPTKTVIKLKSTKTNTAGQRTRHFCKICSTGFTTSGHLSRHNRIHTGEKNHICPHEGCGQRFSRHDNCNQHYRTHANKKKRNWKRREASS
Summary of the method: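 Universal all-10-mer Agilent arrays, fresh or stripped once, were converted to double-stranded form by primer extension. GST-tagged yeast transcription factors from PURExpress in vitro transcription/translation, full-length or DNA-binding domain only, were applied at about 100-200 nM and detected with fluorescent anti-GST. After masliner normalisation, the Universal PBM Analysis Suite scored each ungapped eight-base word together with its reverse complement by E-score.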

Sequence | PBM E-score
CACGCGAG | 0.225
CTGCACCA | -0.0673
CTGTAACC | 0.108
CACAAGAA | 0.245
ACTACCTG | 0.0949
ATATAGTC | 0.196
ACCTCGAG | 0.281
TACCCTGA | 0.265
AATAATAA | 0.0987
GTATCGAC | 0.123
CCGCGCGC | 0.236
CGTGTCCC | -0.104
CGAACTGC | -0.0594
CCTGACCA | 0.142
ATTAACAA | 0.179
GCAACGAA | 0.187
AAAGAACG | 0.0453
GGATACAA | 0.0295
CTCTATTA | -0.105
GCCCTCAC | -0.177
CGGCGCGA | 0.121
CATTTATC | 0.0481
CGGGCCCC | 0.119
GCTACGCA | -0.108
ACACTATG | 0.0263

Sequence | PBM E-score
AGGGTTTG | 0.172
GGGTCCAC | 0.301
CGCCATGA | -0.0296
CGAGATTC | 0.143
ACAACGGG | 0.243
ATAGTCGG | -0.122
AAATTGGC | -0.012
ATTCGTCC | 0.27
ATAATCCA | 0.128
ATGCCCAT | -0.093
ATAATCGG | 0.246
GGTCCAGA | 0.125
AAAGGAAA | 0.0754
ATTCGGGC | -0.044
CTTGATGC | -0.0811
ATACCAAT | 0.0716
AAGGGCCG | -0.0822
TCAGATGA | 0.148
AATATAGT | 0.206
ACCCGCCG | 0.201
AAAGGGTC | 0.318
AATCTTAA | 0.0405
ATCCTGAG | 0.0135
AGGCTTTG | -0.058
TCGACAGA | -0.105

Sequence | PBM E-score
AGATTACG | 0.121
AGTGCACG | 0.0226
ATTATCGC | 0.254
ATCTATGG | -0.0899
ATCTATGC | 0.117
ATGGGGTC | 0.299
TAATCGAA | 0.176
GGTCAGGA | 0.244
ATCCCTGG | 0.302
CCCAACTC | 0.256
AGAGAAAG | -0.00961
AATATATA | 0.0908
AAACTGCG | -0.0689
TGCTTGAA | 0.0462
AGCCAAAC | 0.121
ATCTCCAC | -0.0729
AGCTAGCG | 0.00875
ATTATTCC | 0.0891
ACCACACG | -0.034
AACGGCAT | 0.23
ATACAATA | 0.239
CCTAATCG | 0.16
AAAACTAA | 0.234
AATCGAAA | 0.0902
AGCTAGCC | -0.0348

Sequence | PBM E-score
GGGCTGCA | 0.0573
CATTTCGC | 0.184
TATGGGGA | 0.283
CAGGTGGG | -0.0155
ATATGGAC | 0.0806
AGCTTACA | 0.128
AAAGCTTG | 0.00751
GTGCCAAA | -0.0122
TCCTAGGA | -0.0933
AAATGCGG | 0.0989
AAGGAAAA | 0.0535
CCCCTGGA | 0.0369
AATCGCAG | 0.16
GTAGGTAA | 0.00715
CAACAGGC | -0.129
ATTGATAA | 0.0942
AATGCGCG | 0.177
CTTGCGCA | 0.264
GCCTGGTA | 0.0618
CGAGGAAA | 0.0442
AGTCCAAC | 0.0694
CAAGTTGG | 0.225
AAATTCGT | 0.235
CGGGCTAC | -0.0936
GAGCGACC | -0.168

Sequence | PBM E-score
ACCAGCAA | 0.245
CCCTGAAA | 0.305
GCCGACAC | -0.0613
AGACCCTA | 0.148
GTACGCAA | -0.131
ACCGATCG | -0.0446
ATTTGCTC | 0.156
AACTTATT | 0.256
CCATGCCC | -0.111
ACAGCTTC | -0.102
ACATCAAT | 0.079
AAAGTTGT | 0.297
AATTTATA | 0.201
GATTCGAC | 0.141
CGGATTGC | 0.161
GAAAGCCC | 0.0882
ATACAACC | -0.00323
AAAATAGA | 0.118
TGCGACAA | 0.0655
GATAAATA | 0.262
ACGACCCG | 0.168
CACGCGAA | -0.135
GGTGAGAA | -0.0568
CGGGTCGA | -0.181
CGCAATAC | 0.231

Sequence | PBM E-score
ATCTGCTC | -0.0264
GAATTTCC | 0.252
CATCAGGC | -0.00739
ATTAAAAG | 0.103
ACCGCGCT | 0.0712
AGTGGCTG | 0.126
AAACCGAT | -0.137
ACTCTATG | 0.056
ACATAAAC | 0.0128
CAGTACTC | -0.171
ACGGGCGC | 0.0207
AACGGATT | 0.148
ATTAAAAT | 0.174
ATTTCTCC | 0.0443
GACTGAAA | 0.0848
ACTTGAGC | -0.295
ATTGCACC | 0.0876
CCGCGCGA | 0.202
AAATTGTC | 0.24
CGGACCTC | -0.0835
GGTCTTGA | -0.0327
GAGGGATA | -0.145
GGCGAAGA | -0.0414
AAGGGATC | 0.135
ACCTGTGC | -0.0445

Sequence | PBM E-score
ACCAACAG | -0.00807
CAGCTGGA | 0.123
ATAGTAGC | 0.25
ACTTTAAA | 0.0738
GCCTGACA | -0.173
GACCCTAA | 0.237
ATTTAGTC | 0.0158
GATCCAGA | 0.187
CACAAGAG | 0.14
AACCTCAG | 0.072
ACAATACC | 0.291
CGCCCGCA | 0.229
CATTTTCC | 0.0879
AATTGAGG | 0.0708
AGACTGAC | -0.1
TCGCGCGA | 0.138
GAATCCTC | -0.1
AACAGATG | -0.0815
ACTTGTCA | 0.0495
ATTTAATA | 0.247
CTCAGGGA | 0.319
AATCATAC | 0.116
